# Results filed as inconclusive are left out. The source made the active and inactive calls. How the source made its calls: active means hit-call score of the fitted dose curve at least 0.9, where 1 is the maximum; inconclusive means response in the unintended direction; inactive means score below 0.9.
# Assay: CCTE_Shafer_MEA_acute_LDH: CCTE's Lactate Dehydrogenase Assay for Cytotoxicity in the Neural Acute Assay, Shafer Lab (AID 2284086);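 further: active means LDH release rises above DMSO vehicle level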
# Procedure: CCTE_Shafer_MEA_acute assay is conducted using Axion Biosystems 48 well microelectrode array (MEA) plates and Maestro recording system. Each well of the MEA plate contains a grid of 16 microelectrodes embedded in the culture surface. Electrically active cells, such as neurons, can be cultured over the electrodes, and electrical activity in these cells can be recorded extracellularly. The spontaneous firing of neurons is captured from each electrode on a microsecond timescale providing both temporally and spatially precise data. […] The CCTE_Shafer_MEA_acute assay uses primary cultures of rat cortical neurons. As these cultures mature over time, neural networks develop functional activity and form cohesive networks in which electrical activity can be highly coordinated. Baseline 40-minute recordings are made on days post-plating 13 or 15, followed by a secondary 40-minute recording after chemical exposure.CCTE_Shafer_MEA_acute_LDH is a component of the CCTE_Shafer_MEA_acute assay. It measures the lactate dehydrogenase enzyme activity using spectrophotometry.Data from the assay component CCTE_Shafer_MEA_acute_LDH was analyzed into 1 assay endpoint. This assay endpoint, CCTE_Shafer_MEA_acute_LDH, was analyzed in the positive analysis fitting direction relative to DMSO as the negative control and baseline of activity. Using a type of viability reporter, gain-of-signal activity can be used to understand cell viability.
# Immediately following the 40 min recording in the presence of compounds, 50 uL of media was removed from each well and transferred to a sterile 96-well plate. This was used to determine LDH released from cells during compound exposure using a kit from Promega where absorbance was determined in a Molecular Devices VersaMax plate reader at 490 nm.
row,Structure (SMILES),outcome
1,NC(=O)N(O)[C@@H]1C=C[C@H](Oc2cccc(Oc3ccc(F)cc3)c2)C1,inactive
2,OCCC(F)(F)C(F)(F)C(F)(F)C(F)(F)C(F)(F)C(F)(F)C(F)(F)C(F)(F)F,inactive
3,CN1CCN(c2ccccc2/C=C2\SCCN(c3ccc(Cl)c(Cl)c3)C2=O)CC1,inactive
4,O=C(O)c1ccccc1C(c1ccc(O)cc1)c1ccc(O)cc1,inactive
5,CCCCCCCCCCCCN1CCCC1=O,inactive
6,CC#C[C@]1(O)CC[C@H]2[C@@H]3CCC4=CC(=O)CCC4=C3[C@@H](c3ccc(N(C)C)cc3)C[C@@]21C,inactive
7,CC(C)CCCCCCOC(=O)CCCCC(=O)OCCCCCCC(C)C,inactive
8,Cc1cc(CCN2CCN(c3nsc4ccccc34)CC2)cc2c1NC(=O)CC2(C)C,inactive
9,CCCOc1sc(C(=O)N2CCC(c3cc(CN)ccc3F)CC2)c(C)c1Br,inactive
10,CCCCCCCCCCCCc1ccccc1S(=O)(=O)O,inactive
11,CCC(=C(c1ccc(O)cc1)c1ccc(OCCN(C)C)cc1)c1ccccc1,inactive
12,OC1CCC(C2CCCCC2)CC1 (centres undefined),inactive
13,CC[C@H](c1ccc(O)cc1)[C@@H](CC)c1ccc(O)cc1,inactive
14,CC(=O)NC1(c2cccc(F)c2)CCN(CC[C@@]2(c3ccc(Cl)c(Cl)c3)CN(c3ccccc3)C(=O)CO2)CC1,inactive
